According to the supplement of paper PMC11732987, “Enantioselective OTUD7B fragment discovery through chemoproteomics screening and high-throughput optimisation” (Communications Chemistry, 2025):

What was measured:
Assay in all cases: log2 ratio of Biotin-Ahx-Ub-VS probe labelling (fragment/DMSO); higher = less target engagement (more negative = stronger competition), active = hit call of the paper (q ≤ 0.05, log2 ratio ≤ -1)
Conditions in all cases: compound concentration: 200 uM; treatment time: 3 h
USP34 = USP34 (UniProt Q70CQ2)
Chain of USP34 (Q70CQ2 whole entry, the tested form may be a part): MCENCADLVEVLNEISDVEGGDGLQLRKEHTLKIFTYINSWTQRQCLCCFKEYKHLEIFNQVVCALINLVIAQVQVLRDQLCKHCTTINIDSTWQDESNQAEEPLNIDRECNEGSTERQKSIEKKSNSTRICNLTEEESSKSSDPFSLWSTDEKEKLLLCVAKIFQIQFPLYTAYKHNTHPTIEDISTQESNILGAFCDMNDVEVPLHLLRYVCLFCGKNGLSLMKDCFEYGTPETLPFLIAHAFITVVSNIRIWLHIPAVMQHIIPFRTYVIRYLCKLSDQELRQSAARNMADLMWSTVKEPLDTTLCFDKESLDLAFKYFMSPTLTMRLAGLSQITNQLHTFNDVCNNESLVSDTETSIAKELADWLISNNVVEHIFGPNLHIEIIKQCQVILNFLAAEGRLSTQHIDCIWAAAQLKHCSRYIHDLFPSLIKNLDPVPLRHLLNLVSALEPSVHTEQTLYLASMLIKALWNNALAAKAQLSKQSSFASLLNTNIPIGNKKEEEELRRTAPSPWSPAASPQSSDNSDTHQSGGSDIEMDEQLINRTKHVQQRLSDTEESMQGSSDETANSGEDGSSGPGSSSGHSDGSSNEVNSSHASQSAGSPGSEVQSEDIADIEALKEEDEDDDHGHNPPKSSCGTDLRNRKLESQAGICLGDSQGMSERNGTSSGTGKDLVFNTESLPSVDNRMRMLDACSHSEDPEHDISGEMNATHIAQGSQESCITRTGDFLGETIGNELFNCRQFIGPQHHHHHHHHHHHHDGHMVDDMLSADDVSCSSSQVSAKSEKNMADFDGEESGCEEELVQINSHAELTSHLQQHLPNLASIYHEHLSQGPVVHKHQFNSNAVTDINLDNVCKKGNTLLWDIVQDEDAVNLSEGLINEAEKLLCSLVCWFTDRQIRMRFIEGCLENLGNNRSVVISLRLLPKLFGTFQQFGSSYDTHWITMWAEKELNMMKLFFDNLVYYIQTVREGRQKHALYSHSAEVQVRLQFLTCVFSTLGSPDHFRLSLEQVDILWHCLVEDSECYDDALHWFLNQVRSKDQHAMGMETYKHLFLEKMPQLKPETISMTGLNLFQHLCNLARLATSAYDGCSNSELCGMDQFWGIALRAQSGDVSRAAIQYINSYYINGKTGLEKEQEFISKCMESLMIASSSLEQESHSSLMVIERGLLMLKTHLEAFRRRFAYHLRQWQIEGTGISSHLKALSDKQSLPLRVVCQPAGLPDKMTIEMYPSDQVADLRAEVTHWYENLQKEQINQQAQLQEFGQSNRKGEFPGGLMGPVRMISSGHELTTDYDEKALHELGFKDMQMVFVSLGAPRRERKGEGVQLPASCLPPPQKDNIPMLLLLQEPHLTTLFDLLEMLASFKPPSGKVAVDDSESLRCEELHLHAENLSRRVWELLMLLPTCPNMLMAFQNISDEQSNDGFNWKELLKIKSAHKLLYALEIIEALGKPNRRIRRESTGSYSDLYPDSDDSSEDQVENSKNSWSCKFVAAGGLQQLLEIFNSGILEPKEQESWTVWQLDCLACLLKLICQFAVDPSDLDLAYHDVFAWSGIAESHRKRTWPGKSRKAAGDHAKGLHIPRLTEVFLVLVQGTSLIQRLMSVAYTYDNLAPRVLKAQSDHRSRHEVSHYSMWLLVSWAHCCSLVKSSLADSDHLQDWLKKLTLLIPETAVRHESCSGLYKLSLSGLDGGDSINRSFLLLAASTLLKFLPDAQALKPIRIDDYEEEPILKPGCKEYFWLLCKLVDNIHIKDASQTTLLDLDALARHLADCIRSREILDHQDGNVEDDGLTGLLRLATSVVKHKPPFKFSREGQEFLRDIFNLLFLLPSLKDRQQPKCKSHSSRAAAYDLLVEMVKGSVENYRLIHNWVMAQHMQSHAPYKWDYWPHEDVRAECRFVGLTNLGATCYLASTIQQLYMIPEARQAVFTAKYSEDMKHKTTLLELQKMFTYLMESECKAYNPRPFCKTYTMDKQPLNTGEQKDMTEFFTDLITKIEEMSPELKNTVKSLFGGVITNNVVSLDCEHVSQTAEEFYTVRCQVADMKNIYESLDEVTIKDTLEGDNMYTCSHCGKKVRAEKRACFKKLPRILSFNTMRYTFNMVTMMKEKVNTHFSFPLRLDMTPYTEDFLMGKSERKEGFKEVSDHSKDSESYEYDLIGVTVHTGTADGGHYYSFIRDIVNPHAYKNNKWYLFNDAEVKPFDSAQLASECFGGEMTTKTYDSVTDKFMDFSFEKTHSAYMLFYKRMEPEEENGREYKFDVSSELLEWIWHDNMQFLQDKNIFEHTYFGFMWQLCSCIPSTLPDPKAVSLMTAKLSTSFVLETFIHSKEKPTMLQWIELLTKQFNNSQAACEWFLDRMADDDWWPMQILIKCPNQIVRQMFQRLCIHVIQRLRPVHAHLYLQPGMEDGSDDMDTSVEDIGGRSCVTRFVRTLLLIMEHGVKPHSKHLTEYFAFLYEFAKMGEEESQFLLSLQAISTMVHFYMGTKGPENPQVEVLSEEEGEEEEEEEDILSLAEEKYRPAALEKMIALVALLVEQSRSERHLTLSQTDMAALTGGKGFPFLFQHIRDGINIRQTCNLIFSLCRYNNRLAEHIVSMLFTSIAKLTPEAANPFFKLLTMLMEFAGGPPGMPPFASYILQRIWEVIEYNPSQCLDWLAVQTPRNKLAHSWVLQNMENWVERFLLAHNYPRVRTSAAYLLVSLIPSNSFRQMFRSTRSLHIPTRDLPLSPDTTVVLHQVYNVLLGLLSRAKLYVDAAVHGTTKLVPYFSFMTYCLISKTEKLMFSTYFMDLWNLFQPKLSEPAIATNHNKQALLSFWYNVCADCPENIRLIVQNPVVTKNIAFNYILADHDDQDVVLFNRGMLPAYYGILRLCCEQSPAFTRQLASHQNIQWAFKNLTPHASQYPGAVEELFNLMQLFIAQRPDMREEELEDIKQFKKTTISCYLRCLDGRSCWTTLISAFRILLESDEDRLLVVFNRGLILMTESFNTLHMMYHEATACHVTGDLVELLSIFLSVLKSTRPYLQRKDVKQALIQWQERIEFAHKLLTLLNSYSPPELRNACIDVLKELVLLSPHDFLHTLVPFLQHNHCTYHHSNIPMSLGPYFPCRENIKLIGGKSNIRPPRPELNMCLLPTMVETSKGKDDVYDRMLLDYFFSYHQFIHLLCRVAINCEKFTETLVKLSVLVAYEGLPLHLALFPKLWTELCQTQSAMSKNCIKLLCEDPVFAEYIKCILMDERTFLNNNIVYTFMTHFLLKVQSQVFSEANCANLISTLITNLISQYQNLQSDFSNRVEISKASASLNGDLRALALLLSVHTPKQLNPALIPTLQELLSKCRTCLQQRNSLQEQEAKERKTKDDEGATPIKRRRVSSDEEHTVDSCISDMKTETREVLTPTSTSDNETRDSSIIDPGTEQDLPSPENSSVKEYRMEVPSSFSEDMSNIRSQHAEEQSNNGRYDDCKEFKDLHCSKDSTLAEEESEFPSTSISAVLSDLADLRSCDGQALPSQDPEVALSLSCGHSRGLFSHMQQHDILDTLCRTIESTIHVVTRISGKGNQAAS
In short: (§1)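 Global-median-normalised Spectronaut label-free quantities were compared by unpaired t-test, and values are average log2 ratios of fragment over vehicle. Only proteins with ≥2 unique peptides were used. HEK293T lysate (495 µg per sample) was treated in triplicate with fragment at 200 µM or vehicle for 3 h and then with Biotin-Ahx-Ub-VS at 0.5 µM final for 1 h. Labelled DUBs were then NeutrAvidin-enriched, digested with LysC and trypsin, and run by diaPASEF LC-MS/MS.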

USP36 = target: T1, USP36 (UniProt Q9P275)
T1 sequence (whole entry): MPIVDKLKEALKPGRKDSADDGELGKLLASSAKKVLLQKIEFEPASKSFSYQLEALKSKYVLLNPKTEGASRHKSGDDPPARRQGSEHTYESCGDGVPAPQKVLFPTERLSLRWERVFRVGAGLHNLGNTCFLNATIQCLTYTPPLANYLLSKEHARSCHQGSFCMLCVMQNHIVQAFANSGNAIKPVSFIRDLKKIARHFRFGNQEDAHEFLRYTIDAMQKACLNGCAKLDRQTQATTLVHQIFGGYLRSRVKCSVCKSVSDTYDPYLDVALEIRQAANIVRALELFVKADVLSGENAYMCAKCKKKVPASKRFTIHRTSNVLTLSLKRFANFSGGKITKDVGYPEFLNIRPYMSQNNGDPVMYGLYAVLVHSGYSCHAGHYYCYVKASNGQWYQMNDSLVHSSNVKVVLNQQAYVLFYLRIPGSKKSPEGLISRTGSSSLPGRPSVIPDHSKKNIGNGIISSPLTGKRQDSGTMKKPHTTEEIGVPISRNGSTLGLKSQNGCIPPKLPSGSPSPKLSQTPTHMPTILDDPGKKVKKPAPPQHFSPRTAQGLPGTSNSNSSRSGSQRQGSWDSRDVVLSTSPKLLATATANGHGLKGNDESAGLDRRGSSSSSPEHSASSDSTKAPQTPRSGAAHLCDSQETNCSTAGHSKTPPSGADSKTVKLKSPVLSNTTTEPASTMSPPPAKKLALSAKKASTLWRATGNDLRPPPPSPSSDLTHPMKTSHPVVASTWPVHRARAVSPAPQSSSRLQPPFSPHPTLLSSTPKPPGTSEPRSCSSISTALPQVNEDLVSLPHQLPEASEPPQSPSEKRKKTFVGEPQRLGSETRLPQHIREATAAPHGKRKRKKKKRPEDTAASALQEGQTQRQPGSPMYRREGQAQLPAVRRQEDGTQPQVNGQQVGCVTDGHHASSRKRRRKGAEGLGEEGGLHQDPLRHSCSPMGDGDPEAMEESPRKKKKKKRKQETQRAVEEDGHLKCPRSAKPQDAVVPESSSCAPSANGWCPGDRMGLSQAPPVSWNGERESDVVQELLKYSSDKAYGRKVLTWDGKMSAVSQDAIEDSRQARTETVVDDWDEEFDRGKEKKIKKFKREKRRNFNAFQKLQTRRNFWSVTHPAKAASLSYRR
In short: as §1

USP38 = target: T2, USP38 (UniProt Q8NB14)
T2 sequence (whole entry): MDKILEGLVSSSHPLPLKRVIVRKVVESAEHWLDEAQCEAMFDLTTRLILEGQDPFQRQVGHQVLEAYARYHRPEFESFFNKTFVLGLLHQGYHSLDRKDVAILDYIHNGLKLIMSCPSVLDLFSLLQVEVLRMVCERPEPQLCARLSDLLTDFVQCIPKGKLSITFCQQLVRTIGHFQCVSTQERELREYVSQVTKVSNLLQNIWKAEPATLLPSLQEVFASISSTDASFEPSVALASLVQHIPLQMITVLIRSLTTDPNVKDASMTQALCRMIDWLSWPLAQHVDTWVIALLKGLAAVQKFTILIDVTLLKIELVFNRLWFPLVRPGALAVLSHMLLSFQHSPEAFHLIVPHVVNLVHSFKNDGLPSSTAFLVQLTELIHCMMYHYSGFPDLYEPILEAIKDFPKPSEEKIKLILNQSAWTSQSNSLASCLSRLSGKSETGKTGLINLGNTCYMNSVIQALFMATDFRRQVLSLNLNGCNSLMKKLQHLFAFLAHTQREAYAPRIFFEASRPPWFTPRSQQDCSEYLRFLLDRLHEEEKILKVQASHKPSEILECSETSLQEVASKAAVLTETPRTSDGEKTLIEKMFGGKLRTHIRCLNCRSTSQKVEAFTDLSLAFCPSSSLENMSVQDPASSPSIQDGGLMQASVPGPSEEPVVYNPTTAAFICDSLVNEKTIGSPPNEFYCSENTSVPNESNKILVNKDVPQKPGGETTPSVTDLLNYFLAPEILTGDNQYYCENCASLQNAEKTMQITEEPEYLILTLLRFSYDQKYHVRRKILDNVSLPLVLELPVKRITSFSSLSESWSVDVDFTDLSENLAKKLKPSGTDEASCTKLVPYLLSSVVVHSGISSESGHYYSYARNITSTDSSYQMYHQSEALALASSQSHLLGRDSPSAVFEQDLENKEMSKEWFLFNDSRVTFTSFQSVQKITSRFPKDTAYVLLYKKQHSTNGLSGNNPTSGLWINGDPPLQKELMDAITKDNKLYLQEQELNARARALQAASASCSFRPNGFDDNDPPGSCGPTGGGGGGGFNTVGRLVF
In short: as §1

USP39 = target: T3, USP39 (UniProt Q53GS9)
T3 sequence (whole entry): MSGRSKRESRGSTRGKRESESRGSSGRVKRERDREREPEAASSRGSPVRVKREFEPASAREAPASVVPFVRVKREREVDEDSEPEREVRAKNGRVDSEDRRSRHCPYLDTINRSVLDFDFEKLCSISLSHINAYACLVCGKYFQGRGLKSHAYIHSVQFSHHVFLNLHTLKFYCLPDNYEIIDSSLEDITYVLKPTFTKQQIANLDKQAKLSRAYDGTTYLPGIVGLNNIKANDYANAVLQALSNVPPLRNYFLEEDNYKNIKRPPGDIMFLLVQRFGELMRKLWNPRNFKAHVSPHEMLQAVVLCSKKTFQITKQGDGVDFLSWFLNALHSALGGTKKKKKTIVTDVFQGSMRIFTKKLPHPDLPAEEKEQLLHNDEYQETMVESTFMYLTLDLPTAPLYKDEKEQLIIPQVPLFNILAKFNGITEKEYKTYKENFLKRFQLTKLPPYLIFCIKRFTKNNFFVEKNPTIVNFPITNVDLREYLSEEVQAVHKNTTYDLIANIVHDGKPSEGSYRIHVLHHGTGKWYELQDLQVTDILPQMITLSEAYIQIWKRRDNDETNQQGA
In short: as §1

USP4 = target: T4, USP4 (UniProt Q13107)
T4 sequence (whole entry): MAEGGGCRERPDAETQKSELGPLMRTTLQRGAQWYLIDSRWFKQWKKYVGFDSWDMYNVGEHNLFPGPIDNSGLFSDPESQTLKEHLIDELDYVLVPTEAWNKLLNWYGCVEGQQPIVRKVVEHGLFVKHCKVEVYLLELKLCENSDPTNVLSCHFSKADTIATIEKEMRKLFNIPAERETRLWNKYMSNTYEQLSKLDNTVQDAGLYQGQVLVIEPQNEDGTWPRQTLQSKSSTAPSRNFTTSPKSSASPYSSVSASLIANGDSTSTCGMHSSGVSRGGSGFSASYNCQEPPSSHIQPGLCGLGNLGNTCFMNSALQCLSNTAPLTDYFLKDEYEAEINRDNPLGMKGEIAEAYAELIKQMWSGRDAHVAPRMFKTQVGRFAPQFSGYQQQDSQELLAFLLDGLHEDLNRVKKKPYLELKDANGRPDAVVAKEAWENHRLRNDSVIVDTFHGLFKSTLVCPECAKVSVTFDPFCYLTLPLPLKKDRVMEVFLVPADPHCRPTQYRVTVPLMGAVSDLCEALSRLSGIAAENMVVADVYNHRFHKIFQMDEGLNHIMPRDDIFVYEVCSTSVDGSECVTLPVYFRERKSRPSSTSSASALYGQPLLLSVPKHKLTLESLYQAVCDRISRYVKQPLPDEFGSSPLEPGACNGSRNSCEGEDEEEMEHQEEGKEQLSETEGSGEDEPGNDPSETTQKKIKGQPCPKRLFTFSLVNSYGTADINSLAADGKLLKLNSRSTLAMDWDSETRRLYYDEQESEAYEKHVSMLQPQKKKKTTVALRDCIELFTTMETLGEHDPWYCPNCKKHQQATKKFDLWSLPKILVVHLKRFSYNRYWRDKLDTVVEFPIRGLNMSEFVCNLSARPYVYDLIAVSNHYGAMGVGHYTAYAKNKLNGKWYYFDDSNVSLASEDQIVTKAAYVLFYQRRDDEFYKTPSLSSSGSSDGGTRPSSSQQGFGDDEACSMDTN
In short: as §1

Measured: log2 ratio of Biotin-Ahx-Ub-VS probe labelling

CC(=O)Nc1ccc(NC(=O)CCl)cc1
inactive: USP34 -0.128 | USP36 -0.0191 | USP38 0.0936 | USP39 0.432 | USP4 -0.163
